Compound activity deposited in PubChem by National Center for Advancing Translational Sciences (NCATS).
Pf Dd2 inh = inhibitors of Plasmodium falciparum Dd2 growth; P. falciparum Dd2 growth, SYBR Green, 72 h; Potency, µM (doses to about 28.9 µM), without a hit: at the highest dose activity, negative = inhibition, hits mostly inhibitors; 4.3% of 120,000 active; AID 1347417; active = well fitted inhibition curve with a large enough effect;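 also: plate controls were DMSO vehicle for no effect and reference drug for full effect; nearly all actives have a fitted effect of over 65% in size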
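Readout: SYBR Green fluorescence, 485 nm excitation, 535 nm emission, after ~16 h lysis at 37C. Before that, Dd2-infected red cells (2.5% hematocrit) grew 72 h with compound, 29 uM top final concentration.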
The depositor's hits bear a star; [ ] = remark or other dose. This is one part of a sample in which hits are shown more often than they occur. Potency is read from the fitted curve at half-maximal effect.

How did Cc1ccc(C)c(NC(=O)N2CCCC(c3noc(COc4ccccc4)n3)C2)c1 (configuration not stated) do in these assays?
Pf Dd2 inh: 5µM*

Results for COc1ccccc1N1CCN(CCCNC(=O)c2cnn(-c3ccc(C)c(C)c3)c2C2CCN(C(=O)OC(C)(C)C)CC2)CC1 ?
Pf Dd2 inh: 5.6µM*

Results for COc1cc(NC(=O)CSc2nc3ccccc3nc2Cc2ccccc2OC)cc(OC)c1 ?
Pf Dd2 inh: inactive

How did Cc1ccc2c(n1)N(C)[C@H](CO)CCN(Cc1ccccc1Cl)C2 do in these assays?
Pf Dd2 inh: -25%[44.1 µM]

How did CCOc1ccccc1CN1CCN(c2ccnc(N)n2)CC1CCO (configuration not stated) do in these assays?
Pf Dd2 inh: inactive

What do the screens show for `CNC(=O)CCn1ncc2cc(OCc3ccccc3-c3ccsc3)ccc21`?
Pf Dd2 inh: 6.3µM*

What do the screens show for `Cc1ccc2c(C)c(C(=O)NCC(c3ccc(Cl)cc3)N3CCOCC3)oc2c1` (configuration not stated)?
Pf Dd2 inh: -20%

What do the screens show for `COCCCn1c(C)cnc1C1CCN(C(=O)Nc2ccc3c(c2)OCCO3)C1` (configuration not stated)?
Pf Dd2 inh: -18%

How did O=C1CCC2(CCN1CC1CC1)CCN(S(=O)(=O)c1ccccc1F)CC2 do in these assays?
Pf Dd2 inh: -13%

How did COc1ccc(F)c(CN2CCC(CO)(CN3CCCC3)CC2)c1 do in these assays?
Pf Dd2 inh: inactive

How did CSCC(=O)N1C[C@@H](NC(=O)Nc2cccc(SC)c2)C[C@H]1C(=O)N(C)CC(N)=O do in these assays?
Pf Dd2 inh: -13%

Results for CN(Cc1ccc(F)cc1)c1ccc2ncc(Nc3ccc4c(c3)OCO4)n2n1 ?
Pf Dd2 inh: -16%[44.1 µM]

What do the screens show for `C[C@]1(CO)[C@H]2Cc3sc(NC(=O)c4c(F)cccc4F)nc3[C@@H](CC(=O)O)[C@]2(C)CC[C@H]1O`?
Pf Dd2 inh: -4%

Results for COc1ccc(-c2noc([C@@H](C)NC(=O)c3cc(C)oc3C)c2C(=O)O)cc1 ?
Pf Dd2 inh: 23%[44.1 µM]

How did COc1cc(OC)c(OC)cc1CN1C[C@@H]2C(=O)N(C)C(=O)[C@@H]2C1 do in these assays?
Pf Dd2 inh: 9%

How did CCc1ccc(Oc2c(C(F)(F)F)oc3c(CN4CCN(CC)CC4)c(O)ccc3c2=O)cc1 do in these assays?
Pf Dd2 inh: 0.1µM*

Results for Cc1ccccc1C(=O)N1CCC2(CC1)N=C(c1ccc(Br)cc1)NO2 ?
Pf Dd2 inh: inactive

What do the screens show for `CCN(CC)C(=O)[C@@H]1CCC[C@@H](NC2CCN(C)CC2)CN(C)C(=O)C1`?
Pf Dd2 inh: 10%[44.1 µM]

How did O=C(Cn1ccn2nc(-c3ccccc3)c(CO)c2c1=O)Nc1ccc(C(F)(F)F)cc1 do in these assays?
Pf Dd2 inh: 25%

What do the screens show for `Cc1ccc(F)c(OCC(=O)c2ccc3c(c2)N(C(C)C(=O)NCc2ccco2)C(=O)CO3)c1` (configuration not stated)?
Pf Dd2 inh: inactive

Results for CN1CCN(c2ccc3ncc(Nc4ccc(OC(F)(F)F)cc4)n3n2)CC1 ?
Pf Dd2 inh: 3.5µM*

How did Cc1ccc(NC(=O)C2CCCN(S(=O)(=O)c3cccc4nsnc34)C2)c(C)c1 (configuration not stated) do in these assays?
Pf Dd2 inh: -7%

How did CCc1noc(-c2cn(C3CCN(C(=O)COc4ccc(F)cc4)C3)nn2)n1 (configuration not stated) do in these assays?
Pf Dd2 inh: inactive

Results for O=C(Cc1cccc(F)c1)NCc1nnc2ccc(-c3ccc(Cl)cc3)nn12 ?
Pf Dd2 inh: -4%

How did CN(C)c1cccc(-c2nccc3c(=O)cc(N4CCOCC4)oc23)c1 do in these assays?
Pf Dd2 inh: -29%[44.1 µM]

What do the screens show for `CCOC(=O)c1ccc(Nc2c(-c3ccc(O)c(OC)c3)nc3nc[nH]n23)cc1`?
Pf Dd2 inh: 33%[0.594 µM]

Results for CC(C)N1C(=O)CO[C@H]2CCN(Cc3ccccn3)CC[C@@H]21 ?
Pf Dd2 inh: 19%[44.1 µM]

How did Cc1ccc(C)c(NC(=O)CSc2nc(-c3ccccc3Cl)nc3c2Cc2c(CO)cnc(C)c2O3)c1 do in these assays?
Pf Dd2 inh: 9%

What do the screens show for `CN(Cc1nc2c(s1)CCCC2)C(=O)CN1C(=O)CSc2ccccc21`?
Pf Dd2 inh: -6%

Results for Cc1ccc2oc([C@H]3CCN(Cc4ccc(N(C)C)cc4)C3)nc2c1 ?
Pf Dd2 inh: inactive

What do the screens show for `COCc1ccc(CN[C@H]2C[C@@H](Cc3cc(CCO)on3)C2(C)C)o1`?
Pf Dd2 inh: -14%[44.1 µM]

What do the screens show for `CNC(=O)[C@@H](c1ccccc1OC)N1CCC[C@H]1C(=O)N1CCOCC1`?
Pf Dd2 inh: 1%[44.1 µM]

How did CC(=O)N[C@@H]1CCC[C@@H](C(=O)NC2CCOCC2)CC(=O)N(C)C1 do in these assays?
Pf Dd2 inh: 37%[44.1 µM]

How did O=C(O)c1ccc(CC2CCN(C(=O)C3CC3)CC2)cc1 do in these assays?
Pf Dd2 inh: -7%

How did CCc1ccc(CN(C)C(=O)c2cn(CC3COc4ccccc4O3)nn2)cc1 (configuration not stated) do in these assays?
Pf Dd2 inh: -10%

Results for COc1ccc(CCNC(=O)CC2CCOCC2)cc1OC ?
Pf Dd2 inh: 52%

What do the screens show for `Cc1ccccc1NC(=O)N1CCC(CCNC(=O)CCCc2ccccc2)CC1`?
Pf Dd2 inh: -24%

Results for O=C1CCN(S(=O)(=O)c2cccs2)CCCCCCN1 ?
Pf Dd2 inh: -5%

How did CC(=O)N1CC[C@H](c2nc3ccc(F)cc3[nH]2)C1 do in these assays?
Pf Dd2 inh: -6%[44.1 µM]

What do the screens show for `Fc1ccccc1-c1cc2c(cn1)CN(Cc1ccncc1)CCN2`?
Pf Dd2 inh: inactive

How did Cc1cnc(CNC(=O)CC2C(=O)NCCN2CCCc2ccccc2)cn1 (configuration not stated) do in these assays?
Pf Dd2 inh: inactive

How did COc1cccc(C(=O)NCC2CCCN(Cc3cnc(C)s3)C2)c1OC (configuration not stated) do in these assays?
Pf Dd2 inh: -13%

How did Cc1ccc(C)c(N(C)C(=O)C2CCN(c3ncnc4c3nc3n4CCCCC3)CC2)c1 do in these assays?
Pf Dd2 inh: 8.9µM*

What do the screens show for `COCc1nc(C2CCCN(C(=O)NCC(C)C)C2)no1` (configuration not stated)?
Pf Dd2 inh: -9%

What do the screens show for `COC(=O)[C@@H]1Cc2ncn(Cc3ccc(Cl)cc3)c2CN1Cc1cccc(C#N)c1`?
Pf Dd2 inh: 11µM*

Results for COc1cccc(N2CC(NC(=O)C3CCCC3)CC2=O)c1 (configuration not stated) ?
Pf Dd2 inh: 44%

How did CC(C)CCN1CCC2(CC1)CC(C(C)C)=NO2 do in these assays?
Pf Dd2 inh: inactive

How did O=C(c1ccc2c(c1)N(Cc1ccccc1Cl)C(=O)c1ccccc1S2)N1CCCC1 do in these assays?
Pf Dd2 inh: inactive

How did Cc1ccc(S(=O)(=O)c2cn(Cc3ccc(F)cc3)c3cc(F)c(F)cc3c2=O)cc1 do in these assays?
Pf Dd2 inh: 13%

Results for Cc1cc2c(n1-c1ccc(C(=O)NCc3cccc(Br)c3)cc1)CCC(C)C2 (configuration not stated) ?
Pf Dd2 inh: 11µM*

How did Cc1oc2ccn(Cc3ccc(F)cc3)c(=O)c2c1C(=O)NCc1cc(F)ccc1F do in these assays?
Pf Dd2 inh: -22%

How did COc1ccc(-c2nnc3n2CCN(C(C)=O)C3)cc1 do in these assays?
Pf Dd2 inh: 0%[44.1 µM]
